# How the values were obtained:
# Experiment in all cases: DAPPL (digital affinity profiling via proximity ligation, sequencing); 10 mM Tris-HCl pH 7.5, 50 mM NaCl, 1 mM DTT, 4% glycerol, room temperature, 30 min; GST-TFs on glutathione beads, 16-mer random dsDNA library, 0.1% formaldehyde crosslink after washing; high values mean tight binding
# [1] = target: T1, FLI1 (Homo sapiens, UniProt Q01543 1-452); conditions: protein: recombinant; tags: N-terminal GST; dsDNA, one strand shown
# T1 sequence: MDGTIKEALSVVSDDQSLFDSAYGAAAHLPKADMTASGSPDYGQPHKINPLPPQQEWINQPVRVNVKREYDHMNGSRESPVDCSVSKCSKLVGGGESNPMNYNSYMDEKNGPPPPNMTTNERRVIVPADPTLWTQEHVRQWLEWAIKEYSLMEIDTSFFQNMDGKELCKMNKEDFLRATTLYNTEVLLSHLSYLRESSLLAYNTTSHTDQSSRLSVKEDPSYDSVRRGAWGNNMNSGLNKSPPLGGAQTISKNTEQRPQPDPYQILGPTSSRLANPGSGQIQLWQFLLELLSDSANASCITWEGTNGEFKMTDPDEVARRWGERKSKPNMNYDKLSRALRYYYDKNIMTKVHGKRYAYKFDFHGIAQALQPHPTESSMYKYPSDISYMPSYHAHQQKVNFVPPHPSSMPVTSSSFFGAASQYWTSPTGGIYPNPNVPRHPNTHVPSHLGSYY
# Summary of the method: (§1)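 A tag-only sample was pooled with DNA-barcoded human transcription factors that had been expressed in yeast as GST fusions and captured on glutathione beads. The pools were incubated for 30 min at room temperature with 200 nmole of a random double-stranded 16-mer DNA library in Tris/NaCl/DTT/glycerol buffer, then washed, crosslinked with 0.1% formaldehyde, proximity-ligated (BsaI/T4 ligase, 1 h, 37 °C), PCR-amplified and sequenced on an Illumina NextSeq500. Binding signal is each hexamer's read frequency for a factor divided by its frequency for the tag-only sample.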
# [2] = target: T2, ELK1 (Homo sapiens, UniProt P19419 1-428); conditions: protein: recombinant; tags: N-terminal GST; dsDNA, one strand shown
# T2 sequence: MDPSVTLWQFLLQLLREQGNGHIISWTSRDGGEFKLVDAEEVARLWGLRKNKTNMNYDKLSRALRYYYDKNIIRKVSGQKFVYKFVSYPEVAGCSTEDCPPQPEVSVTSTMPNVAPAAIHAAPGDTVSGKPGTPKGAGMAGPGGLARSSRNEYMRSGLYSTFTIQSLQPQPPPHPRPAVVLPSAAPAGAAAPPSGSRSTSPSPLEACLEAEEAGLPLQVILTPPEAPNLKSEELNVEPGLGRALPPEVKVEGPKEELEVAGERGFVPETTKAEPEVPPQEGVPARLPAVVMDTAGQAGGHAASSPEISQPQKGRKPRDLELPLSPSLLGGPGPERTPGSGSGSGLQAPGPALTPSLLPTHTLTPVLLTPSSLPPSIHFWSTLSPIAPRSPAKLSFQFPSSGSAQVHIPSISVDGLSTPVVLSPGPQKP
# Summary of the method: as §1
# [3] = target: T3, GABPA (Homo sapiens, UniProt Q06546 1-454); conditions: protein: recombinant; tags: N-terminal GST; dsDNA, one strand shown
# T3 sequence: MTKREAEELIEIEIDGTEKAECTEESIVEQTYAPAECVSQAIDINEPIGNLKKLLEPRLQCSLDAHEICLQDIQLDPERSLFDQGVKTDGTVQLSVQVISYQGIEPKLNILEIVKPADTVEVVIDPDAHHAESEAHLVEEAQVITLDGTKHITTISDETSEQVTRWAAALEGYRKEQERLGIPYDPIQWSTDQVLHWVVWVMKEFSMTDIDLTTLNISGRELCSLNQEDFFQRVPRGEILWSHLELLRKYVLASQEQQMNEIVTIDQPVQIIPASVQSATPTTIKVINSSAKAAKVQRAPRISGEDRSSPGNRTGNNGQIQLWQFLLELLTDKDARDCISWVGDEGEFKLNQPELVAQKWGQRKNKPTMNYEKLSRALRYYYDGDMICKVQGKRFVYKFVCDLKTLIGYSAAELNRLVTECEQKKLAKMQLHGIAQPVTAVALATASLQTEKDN
# Summary of the method: as §1
# [4] = target: T4, ERG (Homo sapiens, UniProt P11308 1-479); conditions: protein: recombinant; tags: N-terminal GST; dsDNA, one strand shown
# T4 sequence: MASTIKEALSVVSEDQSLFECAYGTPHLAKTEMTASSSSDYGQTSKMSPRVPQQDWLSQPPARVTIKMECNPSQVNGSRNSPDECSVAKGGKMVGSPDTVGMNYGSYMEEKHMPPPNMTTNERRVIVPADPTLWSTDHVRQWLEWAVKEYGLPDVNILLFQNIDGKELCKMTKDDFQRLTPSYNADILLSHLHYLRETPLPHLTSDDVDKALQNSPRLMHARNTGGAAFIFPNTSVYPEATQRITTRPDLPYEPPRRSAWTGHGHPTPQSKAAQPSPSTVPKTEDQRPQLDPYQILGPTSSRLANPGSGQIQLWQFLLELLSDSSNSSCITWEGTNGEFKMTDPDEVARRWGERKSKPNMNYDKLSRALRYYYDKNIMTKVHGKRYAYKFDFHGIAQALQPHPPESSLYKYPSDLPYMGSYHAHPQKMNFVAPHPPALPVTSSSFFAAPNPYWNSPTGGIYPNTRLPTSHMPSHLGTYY
# Summary of the method: as §1
# [5] = target: ELF1 (Homo sapiens, UniProt P32519 1-619); conditions: protein: recombinant; tags: N-terminal GST; dsDNA, one strand shown
# Summary of the method: as §1
# [6] = target: T5, EHF (Homo sapiens, UniProt Q9NZC4 1-300); conditions: protein: recombinant; tags: N-terminal GST; dsDNA, one strand shown
# T5 sequence: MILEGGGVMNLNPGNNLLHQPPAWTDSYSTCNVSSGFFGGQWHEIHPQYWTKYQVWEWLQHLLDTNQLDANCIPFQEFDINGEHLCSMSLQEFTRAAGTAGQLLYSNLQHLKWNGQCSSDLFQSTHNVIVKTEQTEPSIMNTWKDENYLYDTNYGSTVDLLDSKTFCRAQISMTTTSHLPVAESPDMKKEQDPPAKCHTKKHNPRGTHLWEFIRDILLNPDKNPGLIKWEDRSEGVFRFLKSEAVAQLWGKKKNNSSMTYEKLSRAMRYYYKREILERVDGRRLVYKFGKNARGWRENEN
# Summary of the method: as §1
# [7] = target: SPI1 (Homo sapiens, UniProt P17947 1-270); conditions: protein: recombinant; tags: N-terminal GST; dsDNA, one strand shown
# Summary of the method: as §1
# [8] = target: SPIB (Homo sapiens, UniProt Q01892 1-262); conditions: protein: recombinant; tags: N-terminal GST; dsDNA, one strand shown
# Summary of the method: as §1
# [9] = target: T6, ELK3 (Homo sapiens, UniProt P41970 1-407); conditions: protein: recombinant; tags: N-terminal GST; dsDNA, one strand shown
# T6 sequence: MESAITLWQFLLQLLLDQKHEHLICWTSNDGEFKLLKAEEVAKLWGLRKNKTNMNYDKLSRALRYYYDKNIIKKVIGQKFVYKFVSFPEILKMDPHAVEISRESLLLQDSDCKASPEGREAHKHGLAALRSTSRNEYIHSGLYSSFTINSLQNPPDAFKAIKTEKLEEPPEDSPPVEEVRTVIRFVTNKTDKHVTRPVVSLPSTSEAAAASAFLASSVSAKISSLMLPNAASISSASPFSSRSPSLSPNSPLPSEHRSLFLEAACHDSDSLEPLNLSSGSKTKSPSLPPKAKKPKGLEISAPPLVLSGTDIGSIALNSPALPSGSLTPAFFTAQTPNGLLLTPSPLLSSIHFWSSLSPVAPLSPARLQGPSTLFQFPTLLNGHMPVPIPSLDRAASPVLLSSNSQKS
# Summary of the method: as §1
# [10] = target: T7, FEV (Homo sapiens, UniProt Q99581 1-238); conditions: protein: recombinant; tags: N-terminal GST; dsDNA, one strand shown
# T7 sequence: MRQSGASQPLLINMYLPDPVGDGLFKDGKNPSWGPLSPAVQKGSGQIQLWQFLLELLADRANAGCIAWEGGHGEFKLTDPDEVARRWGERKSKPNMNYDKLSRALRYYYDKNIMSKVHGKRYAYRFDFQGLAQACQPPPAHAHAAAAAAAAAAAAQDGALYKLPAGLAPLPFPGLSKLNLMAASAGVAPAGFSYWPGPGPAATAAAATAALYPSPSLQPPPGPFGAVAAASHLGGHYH
# Summary of the method: as §1
# [11] = target: ETV5 (Homo sapiens, UniProt P41161 1-510); conditions: protein: recombinant; tags: N-terminal GST; dsDNA, one strand shown
# Summary of the method: as §1
# [12] = target: HSF1 (Homo sapiens, UniProt Q00613 1-529); conditions: protein: recombinant; tags: N-terminal GST; chain copies: 3; dsDNA, one strand shown
# Summary of the method: as §1
# [13] = target: T8, SPIC (Homo sapiens, UniProt Q8N5J4 1-248); conditions: protein: recombinant; tags: N-terminal GST; dsDNA, one strand shown
# T8 sequence: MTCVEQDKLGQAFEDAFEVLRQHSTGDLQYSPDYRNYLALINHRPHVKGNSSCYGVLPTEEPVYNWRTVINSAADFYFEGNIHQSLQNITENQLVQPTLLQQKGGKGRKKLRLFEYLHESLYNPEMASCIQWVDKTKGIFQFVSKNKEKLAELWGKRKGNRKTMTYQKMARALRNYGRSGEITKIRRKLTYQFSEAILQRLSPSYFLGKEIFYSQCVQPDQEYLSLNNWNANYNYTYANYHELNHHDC
# Summary of the method: as §1
# [14] = target: ELF4 (Homo sapiens, UniProt Q99607 1-663); conditions: protein: recombinant; tags: N-terminal GST; dsDNA, one strand shown
# Summary of the method: as §1
# [15] = target: T9, ELK4 (Homo sapiens, UniProt P28324-2 1-405); conditions: protein: recombinant; tags: N-terminal GST; dsDNA, one strand shown
# T9 sequence: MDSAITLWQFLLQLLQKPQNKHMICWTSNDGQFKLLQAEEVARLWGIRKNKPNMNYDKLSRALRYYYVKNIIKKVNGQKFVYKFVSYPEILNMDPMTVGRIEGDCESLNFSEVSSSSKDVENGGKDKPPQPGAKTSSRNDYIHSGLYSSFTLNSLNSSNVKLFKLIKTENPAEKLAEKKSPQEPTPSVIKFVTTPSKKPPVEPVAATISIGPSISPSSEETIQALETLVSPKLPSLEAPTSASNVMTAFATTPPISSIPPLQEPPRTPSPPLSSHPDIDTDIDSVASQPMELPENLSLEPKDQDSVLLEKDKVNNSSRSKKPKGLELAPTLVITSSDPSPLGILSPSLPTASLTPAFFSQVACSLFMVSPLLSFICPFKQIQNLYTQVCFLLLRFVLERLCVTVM
# Summary of the method: as §1
# [16] = target: T10, ETV2 (Homo sapiens, UniProt O00321 1-342); conditions: protein: recombinant; tags: N-terminal GST; dsDNA, one strand shown
# T10 sequence: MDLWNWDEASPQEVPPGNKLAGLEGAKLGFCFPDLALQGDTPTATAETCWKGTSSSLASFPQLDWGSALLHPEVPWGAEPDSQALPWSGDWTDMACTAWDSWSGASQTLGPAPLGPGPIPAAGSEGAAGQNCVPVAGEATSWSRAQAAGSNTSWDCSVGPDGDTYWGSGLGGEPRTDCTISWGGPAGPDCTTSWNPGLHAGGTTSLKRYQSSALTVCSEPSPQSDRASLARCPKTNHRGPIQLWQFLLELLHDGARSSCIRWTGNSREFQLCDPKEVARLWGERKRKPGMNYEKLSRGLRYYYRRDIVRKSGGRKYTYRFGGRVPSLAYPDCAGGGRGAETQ
# Summary of the method: as §1
# [17] = target: T11, ELF3 (Homo sapiens, UniProt P78545 1-371); conditions: protein: recombinant; tags: N-terminal GST; dsDNA, one strand shown
# T11 sequence: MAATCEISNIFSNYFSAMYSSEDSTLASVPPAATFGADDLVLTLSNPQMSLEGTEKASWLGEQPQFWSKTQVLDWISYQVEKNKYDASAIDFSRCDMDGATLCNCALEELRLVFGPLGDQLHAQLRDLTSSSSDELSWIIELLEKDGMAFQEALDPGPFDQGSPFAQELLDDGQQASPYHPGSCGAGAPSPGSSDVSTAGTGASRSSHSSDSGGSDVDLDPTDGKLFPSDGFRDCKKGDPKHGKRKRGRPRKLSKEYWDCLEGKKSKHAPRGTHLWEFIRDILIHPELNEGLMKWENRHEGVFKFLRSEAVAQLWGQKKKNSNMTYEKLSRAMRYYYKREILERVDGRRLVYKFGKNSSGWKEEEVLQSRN
# Summary of the method: as §1
# [18] = target: CRX (Homo sapiens, UniProt O43186 1-299); conditions: protein: recombinant; tags: N-terminal GST; dsDNA, one strand shown
# Summary of the method: as §1
# [19] = target: ETV1 (Homo sapiens, UniProt P50549 1-477); conditions: protein: recombinant; tags: N-terminal GST; dsDNA, one strand shown
# Summary of the method: as §1
# ELF4, sequence (Q99607 whole entry): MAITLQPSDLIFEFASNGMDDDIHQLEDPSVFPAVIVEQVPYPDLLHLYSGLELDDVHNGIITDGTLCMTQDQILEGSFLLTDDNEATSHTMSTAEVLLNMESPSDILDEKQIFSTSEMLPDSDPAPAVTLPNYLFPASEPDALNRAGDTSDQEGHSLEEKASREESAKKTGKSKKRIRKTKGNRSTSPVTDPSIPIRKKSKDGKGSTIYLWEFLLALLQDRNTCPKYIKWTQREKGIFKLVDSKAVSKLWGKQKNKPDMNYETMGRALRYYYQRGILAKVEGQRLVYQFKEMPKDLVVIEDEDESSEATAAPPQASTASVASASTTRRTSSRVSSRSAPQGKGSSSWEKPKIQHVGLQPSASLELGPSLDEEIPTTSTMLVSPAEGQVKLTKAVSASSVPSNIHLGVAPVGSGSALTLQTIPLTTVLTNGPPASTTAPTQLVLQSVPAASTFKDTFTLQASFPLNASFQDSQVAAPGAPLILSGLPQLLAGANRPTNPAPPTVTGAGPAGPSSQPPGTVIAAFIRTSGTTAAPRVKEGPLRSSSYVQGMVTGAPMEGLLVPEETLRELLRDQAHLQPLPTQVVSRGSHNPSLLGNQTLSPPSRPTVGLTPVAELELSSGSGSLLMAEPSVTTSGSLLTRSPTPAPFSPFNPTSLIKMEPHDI
# ELF1, sequence (P32519 whole entry): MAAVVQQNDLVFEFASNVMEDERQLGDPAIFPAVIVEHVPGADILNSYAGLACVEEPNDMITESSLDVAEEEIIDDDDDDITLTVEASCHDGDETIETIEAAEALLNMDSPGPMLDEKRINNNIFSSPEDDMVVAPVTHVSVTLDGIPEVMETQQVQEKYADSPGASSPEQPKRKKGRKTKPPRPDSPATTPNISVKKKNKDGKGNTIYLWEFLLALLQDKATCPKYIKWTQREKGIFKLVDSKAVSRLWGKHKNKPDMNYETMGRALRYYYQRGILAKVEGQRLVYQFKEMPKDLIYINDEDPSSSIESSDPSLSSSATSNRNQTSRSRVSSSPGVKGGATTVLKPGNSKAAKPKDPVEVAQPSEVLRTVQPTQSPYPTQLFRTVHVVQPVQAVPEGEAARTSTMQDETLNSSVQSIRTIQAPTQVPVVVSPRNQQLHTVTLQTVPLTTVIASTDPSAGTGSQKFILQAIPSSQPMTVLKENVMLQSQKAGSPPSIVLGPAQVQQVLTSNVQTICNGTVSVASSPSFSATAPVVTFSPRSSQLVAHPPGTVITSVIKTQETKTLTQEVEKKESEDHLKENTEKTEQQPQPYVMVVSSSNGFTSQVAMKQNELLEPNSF
# CRX, sequence (O43186 whole entry): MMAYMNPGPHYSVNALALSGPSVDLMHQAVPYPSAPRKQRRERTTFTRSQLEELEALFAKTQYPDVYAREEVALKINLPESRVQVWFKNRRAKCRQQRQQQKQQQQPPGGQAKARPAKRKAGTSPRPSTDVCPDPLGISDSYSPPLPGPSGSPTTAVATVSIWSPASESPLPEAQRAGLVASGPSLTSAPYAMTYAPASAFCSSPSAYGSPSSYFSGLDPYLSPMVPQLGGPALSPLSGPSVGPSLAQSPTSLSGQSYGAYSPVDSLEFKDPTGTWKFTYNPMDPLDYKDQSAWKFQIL
# ETV5, sequence (P41161 whole entry): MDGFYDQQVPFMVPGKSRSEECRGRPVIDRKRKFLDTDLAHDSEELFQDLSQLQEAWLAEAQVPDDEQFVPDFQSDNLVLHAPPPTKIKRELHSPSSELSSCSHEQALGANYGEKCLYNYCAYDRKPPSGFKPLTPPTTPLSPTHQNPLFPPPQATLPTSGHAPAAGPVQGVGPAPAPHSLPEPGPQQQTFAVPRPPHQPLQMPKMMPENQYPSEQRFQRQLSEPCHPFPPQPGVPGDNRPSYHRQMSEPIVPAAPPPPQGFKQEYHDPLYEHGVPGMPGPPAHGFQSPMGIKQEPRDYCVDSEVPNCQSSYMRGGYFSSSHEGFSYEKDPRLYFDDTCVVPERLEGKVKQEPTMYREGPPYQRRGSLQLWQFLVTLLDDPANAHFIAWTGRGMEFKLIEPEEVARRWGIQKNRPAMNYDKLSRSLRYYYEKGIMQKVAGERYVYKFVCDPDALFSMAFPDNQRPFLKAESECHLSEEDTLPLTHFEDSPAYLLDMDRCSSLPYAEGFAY
# HSF1, sequence (Q00613 whole entry): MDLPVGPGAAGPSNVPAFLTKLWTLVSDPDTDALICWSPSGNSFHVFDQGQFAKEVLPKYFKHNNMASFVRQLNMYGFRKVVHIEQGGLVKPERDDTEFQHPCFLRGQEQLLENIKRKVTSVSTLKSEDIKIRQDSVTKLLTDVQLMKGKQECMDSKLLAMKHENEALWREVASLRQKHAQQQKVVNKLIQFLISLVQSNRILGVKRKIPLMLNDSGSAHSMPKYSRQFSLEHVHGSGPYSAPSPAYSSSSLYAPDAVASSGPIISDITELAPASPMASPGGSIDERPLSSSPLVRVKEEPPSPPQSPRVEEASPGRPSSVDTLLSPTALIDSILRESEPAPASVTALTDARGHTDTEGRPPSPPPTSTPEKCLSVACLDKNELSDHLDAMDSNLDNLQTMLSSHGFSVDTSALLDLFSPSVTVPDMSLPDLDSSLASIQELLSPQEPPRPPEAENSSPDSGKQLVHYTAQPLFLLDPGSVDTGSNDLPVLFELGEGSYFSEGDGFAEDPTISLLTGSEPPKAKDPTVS
# ETV1, sequence (P50549 whole entry): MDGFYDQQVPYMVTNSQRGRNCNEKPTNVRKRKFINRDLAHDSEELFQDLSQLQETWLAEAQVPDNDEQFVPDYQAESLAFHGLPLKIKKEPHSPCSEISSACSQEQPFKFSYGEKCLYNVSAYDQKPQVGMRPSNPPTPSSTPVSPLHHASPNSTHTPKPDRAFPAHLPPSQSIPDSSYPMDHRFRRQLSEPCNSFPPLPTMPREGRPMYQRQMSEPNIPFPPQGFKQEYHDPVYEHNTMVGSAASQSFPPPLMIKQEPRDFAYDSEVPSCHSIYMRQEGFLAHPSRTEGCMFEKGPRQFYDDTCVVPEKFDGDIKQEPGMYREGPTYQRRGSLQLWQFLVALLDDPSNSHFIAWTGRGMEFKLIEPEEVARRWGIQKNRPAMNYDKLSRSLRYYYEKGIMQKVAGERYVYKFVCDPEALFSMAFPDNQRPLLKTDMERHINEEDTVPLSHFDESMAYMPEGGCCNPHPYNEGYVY
# SPIB, sequence (Q01892 whole entry): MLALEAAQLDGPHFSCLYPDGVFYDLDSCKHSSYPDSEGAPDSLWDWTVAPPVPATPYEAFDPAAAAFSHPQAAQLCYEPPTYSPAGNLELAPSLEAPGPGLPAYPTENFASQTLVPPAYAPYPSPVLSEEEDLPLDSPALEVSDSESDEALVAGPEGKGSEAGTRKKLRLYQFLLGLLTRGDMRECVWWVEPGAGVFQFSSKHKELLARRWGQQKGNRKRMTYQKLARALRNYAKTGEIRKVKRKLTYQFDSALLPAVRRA
sequence,measurement,setting,value
CCCTAT,binding signal,[1],"1.33 fold enrichment (6-mer frequency, TF over GST control)"
same,binding signal,[2],"1.33 fold enrichment (6-mer frequency, TF over GST control)"
same,binding signal,[3],"1.32 fold enrichment (6-mer frequency, TF over GST control)"
same,binding signal,[4],"1.32 fold enrichment (6-mer frequency, TF over GST control)"
same,binding signal,[5],"1.32 fold enrichment (6-mer frequency, TF over GST control)"
same,binding signal,[6],"1.25 fold enrichment (6-mer frequency, TF over GST control)"
same,binding signal,[7],"1.45 fold enrichment (6-mer frequency, TF over GST control)"
same,binding signal,[8],"1.35 fold enrichment (6-mer frequency, TF over GST control)"
same,binding signal,[9],"1.46 fold enrichment (6-mer frequency, TF over GST control)"
same,binding signal,[10],"1.39 fold enrichment (6-mer frequency, TF over GST control)"
same,binding signal,[11],"1.29 fold enrichment (6-mer frequency, TF over GST control)"
same,binding signal,[12],"1.13 fold enrichment (6-mer frequency, TF over GST control)"
same,binding signal,[13],"1.2 fold enrichment (6-mer frequency, TF over GST control)"
same,binding signal,[14],"1.37 fold enrichment (6-mer frequency, TF over GST control)"
same,binding signal,[15],"1.29 fold enrichment (6-mer frequency, TF over GST control)"
same,binding signal,[16],"1.33 fold enrichment (6-mer frequency, TF over GST control)"
same,binding signal,[17],"1.29 fold enrichment (6-mer frequency, TF over GST control)"
same,binding signal,[18],"1.17 fold enrichment (6-mer frequency, TF over GST control)"
same,binding signal,[19],"1.37 fold enrichment (6-mer frequency, TF over GST control)"
